Measured values from PubChem BioAssay (EPA / NIEHS).
Calls of active or inactive are those of the source. Rule for the calls, unless noted: active = hit-call score of the fitted dose curve at least 0.9, where 1 is the maximum; inactive = score below 0.9.

Assays:
[1] = target: Peroxisome proliferator-activated receptor gamma (Homo sapiens) (UniProt P37231); assay: OT_PPARg_PPARgSRC1_1440: Odyssey Thera (OT) 24-hour Protein-Complementation Assay for Peroxisome Proliferator-activated Receptor Gamma/ SRC-1 Co-activator (AID 2283388; active = hit-call score of the fitted dose curve at least 0.9, where 1 is the maximum;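 note: nuclear to cytoplasmic ratio of reconstituted Venus YFP fluorescence in fixed imaged cells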)
Sequence of Peroxisome proliferator-activated receptor gamma (Homo sapiens) (P37231 whole entry, looked up, the tested form may be a part): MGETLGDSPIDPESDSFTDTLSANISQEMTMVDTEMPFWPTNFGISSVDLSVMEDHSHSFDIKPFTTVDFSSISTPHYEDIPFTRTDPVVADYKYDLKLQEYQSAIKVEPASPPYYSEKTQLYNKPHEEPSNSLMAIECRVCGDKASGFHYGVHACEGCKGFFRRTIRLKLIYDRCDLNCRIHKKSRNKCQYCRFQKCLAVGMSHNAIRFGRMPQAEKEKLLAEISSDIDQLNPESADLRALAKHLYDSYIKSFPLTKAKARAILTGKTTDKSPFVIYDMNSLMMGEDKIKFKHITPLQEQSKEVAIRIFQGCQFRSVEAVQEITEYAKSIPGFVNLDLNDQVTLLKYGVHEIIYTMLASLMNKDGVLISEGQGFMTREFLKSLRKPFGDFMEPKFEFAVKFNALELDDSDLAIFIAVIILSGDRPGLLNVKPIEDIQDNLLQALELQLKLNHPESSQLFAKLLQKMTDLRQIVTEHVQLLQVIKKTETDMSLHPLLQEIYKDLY
Summary of the method: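 Readout: nuclear-to-cytoplasmic 488 nm fluorescence ratio, ≥350 cells per image, 8 images per well, after 24 h compound exposure of HEK293T expressing PPARg/SRC-1 split-YFP fusions. Activity fitted in positive direction against DMSO.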

[2] = CEETOX_H295R_11DCORT: CeeTox H295R High-throughput Steroidogenesis Assay for 11-Deoxycortisol (11DCORT) (AID 2283432); details: actives raise or lower the signal;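 for AC50: 11-deoxycortisol secreted into the medium measured by LC-MS/MS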
Summary of the method: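 H295R cells; 10 uM forskolin prestim 48 h; compound in 0.1% DMSO 48 h; media extracted with MTBE; 11-deoxycortisol by LC-MS/MS, 7-point standard curve; gain/loss vs DMSO baseline; viability by MTT in same wells.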

[3] = CEETOX_H295R_OHPREG: CeeTox H295R High-throughput Steroidogenesis Assay for OH-Pregnenolone (OHPREG) (AID 2283434); details: actives raise or lower the signal
Summary of the method: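 Human adrenal H295R cells were prestimulated 48 h with 10 uM forskolin, then exposed 48 h to chemical in 0.1% DMSO. Medium 17alpha-hydroxypregnenolone was quantified by HPLC-MS/MS after MTBE extraction; bidirectional fitting versus DMSO baseline.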

[4] = CEETOX_H295R_OHPROG: CeeTox H295R High-throughput Steroidogenesis Assay for OH-Progesterone (OHPROG) (AID 2283435); details: actives raise or lower the signal
Summary of the method: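 H295R adrenal cells prestimulated 48 h with 10 uM forskolin, then exposed 48 h to chemical (0.1% DMSO final). 17alpha-hydroxyprogesterone in medium quantified by HPLC-MS/MS; bidirectional fit versus DMSO, with MTT viability measured in the same wells.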

[5] = CEETOX_H295R_CORTIC: CeeTox H295R High-throughput Steroidogenesis Assay for Corticosterone (CORTIC) (AID 2283437); details: actives raise or lower the signal;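 note: corticosterone secreted into medium quantified by mass spectrometry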
Summary of the method: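 H295R cells were prestimulated 48 h with 10 uM forskolin, then exposed 48 h to test chemical in 0.1% DMSO. Medium corticosterone was MTBE-extracted and quantified by HPLC-MS/MS; bidirectional fit versus DMSO baseline.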

[6] = CEETOX_H295R_CORTISOL: CeeTox H295R High-throughput Steroidogenesis Assay for Cortisol (AID 2283438); details: actives raise or lower the signal;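 note: cortisol secreted into medium quantified by LC-MS/MS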
Summary of the method: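 Forskolin-primed H295R cells (10 uM, 48 h) treated 48 h with test chemical in 0.1% DMSO. Cortisol in medium quantified by MTBE extraction and HPLC-MS/MS; bidirectional fit vs DMSO, MTT viability in same wells.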

[7] = CEETOX_H295R_DOC: CeeTox H295R High-throughput Steroidogenesis Assay for DOC (AID 2283439); details: actives raise or lower the signal
Summary of the method: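 H295R cells prestimulated 48 h with 10 uM forskolin, then exposed 48 h to test chemical (0.1% DMSO final). Medium 11-deoxycorticosterone measured by HPLC-MS/MS after MTBE extraction; bidirectional fit vs DMSO, viability checked by MTT in same wells.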

[8] = CEETOX_H295R_ESTRADIOL: CeeTox H295R High-throughput Steroidogenesis Assay for Estradiol (AID 2283440); details: actives raise or lower the signal;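 note: estradiol secreted into medium quantified by LC-MS/MS after dansyl derivatisation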
Summary of the method: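 H295R, 48 h forskolin (10 uM) prestim → 48 h compound, 0.1% DMSO final. Estradiol in medium: MTBE extraction, dansyl chloride derivatization, LC-MS/MS. Fit bidirectional vs DMSO baseline; MTT viability in same wells.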

[9] = CEETOX_H295R_ESTRONE: CeeTox H295R High-throughput Steroidogenesis Assay for Estrone (AID 2283441); details: actives raise or lower the signal;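 note: estrone secreted into medium measured by LC-MS/MS after dansyl derivatization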
Summary of the method: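 H295R cells prestimulated 48 h with 10 uM forskolin, then exposed 48 h to chemicals in 0.1% DMSO final; estrone in medium extracted with MTBE, dansyl-derivatized, quantified by HPLC-MS/MS; bidirectional fitting versus DMSO, viability by MTT.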

[10] = CEETOX_H295R_ANDR: CeeTox H295R High-throughput Steroidogenesis Assay for Androstenedione (ANDR) (AID 2283436); details: actives raise or lower the signal
Summary of the method: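 H295R human adrenal cells (passages ≤10) were exposed to test chemicals for 48 h; androstenedione in medium was MTBE-extracted and quantified by HPLC-MS/MS against a 7-point standard curve. Bidirectional fitting used DMSO as baseline.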

Measured: AC50

O=C(OCc1ccccc1)c1ccc(O)cc1
active: [2] 36.8 µM | [3] 30.5 µM | [4] 13.5 µM | [6] 36.9 µM | [7] 42.7 µM | [8] 50 µM | [9] 37.5 µM
inactive: [1] | [5]

C=CC(=O)OCCCCCCOC(=O)C=C
not listed: [1]
inactive: all other assays above

Nc1ccc(C(=O)O)cc1
inactive: [1]

CC(=O)OC1CCCCC1C(C)(C)C (configuration not stated)
inactive: [1]

C=C1C[C@H]2[C@@H]3C=C(C)C4=CC(=O)CC[C@]4(C)[C@H]3CC[C@]2(C)[C@@]1(OC(C)=O)C(C)=O
inactive: [1]

CCN1CN(CC)CN(CC)C1
not listed: [10]
inactive: all other assays above

CC(C)=CCCC(C)=CC#N
inactive: [1]

C=C[Si](OCCOC)(OCCOC)OCCOC
inactive: [1]

CCOC(=O)C1=NN(c2ccc(Cl)cc2Cl)C(C)(C(=O)OCC)C1 (configuration not stated)
not listed: [1]
inactive: all other assays above

Cc1ccc([N+](=O)[O-])cc1N
inactive: [1] | [3]
active: [4] 18.8 µM

O=C(Nc1ccccc1)c1cc(Cl)ccc1O
inactive: [1]

CCCCCCCCCCCCc1ccc(O)cc1
inactive: [1]

CCCCCCC=O
inactive: [1]

CCCCCCO
inactive: [1]

CC(=O)OC(C)c1ccccc1 (configuration not stated)
inactive: [1]

COc1ccc(-c2coc3cc(O)cc(O)c3c2=O)cc1
active: [2] 6.15 µM | [3] 7.39 µM | [4] 7.4 µM | [6] 3.65 µM | [7] 5 µM
inactive: [5] | [8] | [9]
